Bioassay records as filed in PubChem.
uPA generation: qHTS for Inhibitors of Cell Surface uPA Generation | 330,000 compounds, 0.31% hits | cell surface uPA generation assay, qHTS | Potency, µM (doses to about 38.3 µM), for the others: at the highest dose activity change, negative = inhibition, hits mostly inhibitors; active = well fitted inhibition curve with a large enough effect; inconclusive = small, poorly fitted or top-dose-only effect; inactive = no such curve, though single readings can be large or run the other way; tested in mouse RAW 264.7 cells; also: potency is read from the fitted curve at half-maximal effect; % is scaled to controls: 0 for no effect and ±100 for the full control effect; nearly all actives have a fitted effect of over 55% in size
MCF10A rereplic: A quantitative high throughput screen for small molecules that induce DNA re-replication in MCF 10a normal breast cells; 350,000 compounds, 2.9% hits; MCF 10A DNA re-replication, Hoechst nuclear intensity, 48 h; AID 624296, 2012; Potency, µM (top dose mostly 46.1 µM), without a hit: top-dose activity, positive = re-replication, actives largely listed as activators; also: potency is read from the fitted curve at half-maximal effect; % of control where 0% means no effect; nearly all actives have a fitted effect of over 50% in size
SW480 rerep: A quantitative high throughput screen for small molecules that induce DNA re-replication in SW480 colon adenocarcinoma cells. SW480 DNA re-replication, Hoechst DNA content imaging, 48 h. 340,000 compounds, 1.8% hits. Potency, µM (top dose mostly 46.1 µM), without a hit: at the top dose re-replication activation, most hits filed as activators. AID 624297, 2012; also: potency is read from the fitted curve at half-maximal effect; % of control where 0% means no effect; nearly all actives have a fitted effect of over 55% in size
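Image-based read-out: total Hoechst fluorescence of nuclei (405 nm excitation, 500-530 nm emission), with hits raising the fraction of high-intensity nuclei. SW480 colon cells incubated 48 hr with compounds at 37 C.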
Giardia kill: Small Molecules that selectively kill Giardia lamblia: qHTS; Giardia lamblia trophozoite viability; 340,000 compounds, 0.15% hits; activity change, % at 7.66 µM, hits read low; AID 540267, 2011; in the data active = activity change below about -80%; inconclusive = between about -30% and that limit;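 also: parasites exposed to compound for two days anaerobically before the ATP read; % is scaled to controls: 0 for no effect and ±100 for the full control effect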
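Luminescent ATP signal served as the viability read-out, measured 15-30 min after adding ATP detection reagent to trophozoites that had been incubated with compounds for 48 hrs at 37 deg C anaerobically at 100 cells/well.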
* = called active by the depositor. The list is not random: actives were taken first. Their share in the collection is about 4.3%. Unless noted, calls follow the shape of the dose curve; as a rule, active = well fitted activation curve with a large enough effect; inconclusive = small, poorly fitted or top-dose-only effect; inactive = no such curve, though single readings can be large or run the other way.

What do the screens show for `CC(C)(C)OC(=O)N(Cc1ccccc1)Cc1cccc(OCc2cccc(NC(=O)c3ccccc3)c2)c1`?
uPA generation: -9%; MCF10A rereplic: 0.29µM*; SW480 rerep: -57%; Giardia kill: 5

Results for CN(C)c1ccc(/C=C/c2ccc3ccccc3n2)cc1 ?
uPA generation: 2µM*; MCF10A rereplic: 5.2µM*; SW480 rerep: 23µM*; Giardia kill: inconclusive

What do the screens show for `CCOC(=O)c1c(NC(=O)/C=C\C(=O)O)sc(C)c1-c1ccccc1`?
uPA generation: -5%; MCF10A rereplic: 21µM*; SW480 rerep: inconclusive; Giardia kill: -8

Results for O=C1c2cc(Cl)ccc2-c2c(O)cc(Cl)cc21 ?
uPA generation: -6%; MCF10A rereplic: 13µM*; SW480 rerep: inconclusive; Giardia kill: -2

What do the screens show for `O=C(NCc1cccnc1)c1ccc([N+](=O)[O-])o1`?
uPA generation: inconclusive; MCF10A rereplic: 15µM*; SW480 rerep: 2.9µM*; Giardia kill: -90*

How did COc1ccc2c(c1)c(CC(=O)Nc1cc(C)ccc1C)c(C)n2C(=O)c1ccc(Cl)cc1 do in these assays?
uPA generation: -8%; MCF10A rereplic: 7%; SW480 rerep: 1%; Giardia kill: 4

How did CCOC(=O)C1=C(CC)OC(N)=C(C#N)C1c1ccsc1 (stereo unspecified) do in these assays?
uPA generation: 0%; MCF10A rereplic: 4%; SW480 rerep: 0.26µM*; Giardia kill: -8

How did Cc1ccc(C(=O)O/N=C(\N)Cc2ccc([N+](=O)[O-])cc2)c(Cl)c1 do in these assays?
uPA generation: inconclusive; MCF10A rereplic: 18µM*; SW480 rerep: inconclusive; Giardia kill: 45

Results for O=C(Cn1cnc2sc(-c3ccccc3)cc2c1=O)NCCc1ccccc1 ?
uPA generation: 1%; MCF10A rereplic: inconclusive; SW480 rerep: inconclusive; Giardia kill: -7

What do the screens show for `CC1(C)O[C@@H]2[C@H](O1)[C@@H](COS(=O)(=O)O)O[C@H]2n1c(=S)[nH]c2c(=O)[nH]c(N)nc21`?
uPA generation: 10%; MCF10A rereplic: 2%; SW480 rerep: 1%; Giardia kill: 13

How did O=C(Nc1cccnc1)c1ccc([N+](=O)[O-])o1 do in these assays?
uPA generation: inconclusive; MCF10A rereplic: 7.3µM*; SW480 rerep: inconclusive; Giardia kill: -86*

What do the screens show for `O=C(/C=C\c1cn(-c2ccccc2)nc1-c1ccc2c(c1)OCCO2)N1CCOCC1`?
uPA generation: 26%; MCF10A rereplic: 18µM*; SW480 rerep: -70%; Giardia kill: -4

Results for COc1ccccc1CNC(=O)OCc1nccnc1C(=O)Nc1ccc(Br)cn1 ?
uPA generation: 20%; MCF10A rereplic: 14%; SW480 rerep: -25%; Giardia kill: 9

Results for CCc1ccc(NC(=O)/C(C#N)=C/c2cc3ccc(C)cc3nc2N2CCOCC2)cc1 ?
uPA generation: 0%; MCF10A rereplic: 8.2µM*; SW480 rerep: -3%; Giardia kill: 0

Results for CCOc1ccc(OCCC(=O)OCC(=O)N2CCN(S(=O)(=O)c3ccc(C)cc3)CC2)cc1 ?
uPA generation: inconclusive; MCF10A rereplic: inconclusive; SW480 rerep: 11%; Giardia kill: -28

What do the screens show for `Cc1ccc(/C=N/NC(=O)c2csc3c2CCCC3)cc1`?
uPA generation: -11%; MCF10A rereplic: 1.3µM*; SW480 rerep: inconclusive; Giardia kill: 41

Results for CCc1nnc(N/N=C/c2ccc(O)c(OC)c2)n1N ?
uPA generation: -30%; MCF10A rereplic: inconclusive; SW480 rerep: inconclusive; Giardia kill: 5

How did CC1=Nc2cc(C(=O)NCCN3CCOCC3)ccc2Sc2c(C)ccc(C)c21 do in these assays?
uPA generation: 15%; MCF10A rereplic: inconclusive; SW480 rerep: -10%; Giardia kill: 19

How did O=C(NCCN1C(=O)S/C(=C\c2ccccc2Cl)C1=O)C1=COCCO1 do in these assays?
uPA generation: 7.9µM*; MCF10A rereplic: 7.3µM*; SW480 rerep: inconclusive; Giardia kill: -23

What do the screens show for `O=C(/C=C/c1ccco1)NC(=S)Nc1ccc(N2CCCC2)cc1`?
uPA generation: 3%; MCF10A rereplic: 21µM*; SW480 rerep: inconclusive; Giardia kill: -3

What do the screens show for `COc1ccc(-c2ccc(OC)cc2)cc1`?
uPA generation: 1%; MCF10A rereplic: 17%; SW480 rerep: -5%; Giardia kill: -23
